The test system of this test is Aedes aegypti neuropeptide Y-like receptor 7 (NPYLR7). Put plainly: agonists of mosquito NPYLR7 receptor, primary screen, cell-based, Aedes aegypti, calcium fluorescence, mosquito biting behavior (AID 1259423).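 Further: 0% = vehicle and 100% = reference agonist at the receptor.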 As to conditions: HEK293T NPYLR7/Galpha15, GCaMP6s calcium fluorescence, at 10 µM, stronger effect = higher value.
[1] abbreviates: measured here: Max-Min RFU normalised activation.

Screen size: about 270,000 compounds; about 410 (0.15%) were called active. No stated cut-off is given here; in the data, active means activation above about 40%; inactive means the rest, inconclusive results apart. This excerpt belongs to a sample that is enriched for actives.

On to `CCCCN(C)C(=O)c1nn(Cc2ccc(S(=O)(=O)N(C)c3ccccc3)cc2)c2ccccc12`, for which the activation was 11.3% (inactive). For the same compound, the activation under setting [1] worked out at 10%.
On the same counts, the results for `CNC(C)c1nc2ccccc2c(=O)n1-c1ccc(Br)cc1` (stereo not drawn) are 0.997% (inactive) and 9.08%.
Take `CC(C)CN(Cc1cc(NC(=O)c2cccc(F)c2)ccc1N(C)C1CCN(C)CC1)C(=O)c1ccccc1Cl`: the activation was 1.98% (inactive). Moreover, the activation under setting [1] was 1.76%.
`N#[N+]c1c[nH]c2ccccc2c1=O`: the activation was -8.5% (inactive). In addition, the activation under setting [1] is -5.61%.

The values are drawn from PubChem BioAssay AID1259423 (Fisher Drug Discovery Resource Center, 2018).
